This passage reports binding signal results from PMC5700166.

Assay in all cases: protein-binding microarray (PBM); PBM: ~300 nM protein, 6 mM HEPES pH 7.8, 80 mM KCl, 0.5 mM EDTA, 0.5 mM EGTA, 6% glycerol, 35 ng/ul poly-dIdC, 1% milk, 1 h, room temperature; Ap Aiptasia and Nv Nematostella (sea anemones) / Co Capsaspora / Aq Amphimedon (sponge) / Dm Drosophila / Hu human; RHD is the Rel homology domain; high values mean tight binding
Holding throughout (details): dsDNA, one strand shown

Experiment [1] concerns the target T1, GST-Ap-NF-kB RHD (Exaiptasia pallida (Aiptasia), UniProt A0A913YAJ5 2-422).
T1 sequence: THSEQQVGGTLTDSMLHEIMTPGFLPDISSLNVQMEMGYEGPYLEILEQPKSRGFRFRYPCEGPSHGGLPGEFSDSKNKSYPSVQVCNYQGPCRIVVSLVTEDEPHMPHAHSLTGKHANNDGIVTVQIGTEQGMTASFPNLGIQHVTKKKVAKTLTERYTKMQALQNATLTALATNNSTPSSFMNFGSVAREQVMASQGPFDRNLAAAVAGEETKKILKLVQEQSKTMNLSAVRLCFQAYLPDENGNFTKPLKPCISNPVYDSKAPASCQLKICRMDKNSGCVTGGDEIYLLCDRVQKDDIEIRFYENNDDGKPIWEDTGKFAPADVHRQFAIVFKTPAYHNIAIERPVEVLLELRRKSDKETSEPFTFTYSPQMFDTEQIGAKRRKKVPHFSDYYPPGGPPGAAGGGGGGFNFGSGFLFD

In experiment [2] the target is T2, GST-Co-NF-kB (Capsaspora owczarzaki, UniProt F1ARL5 200-546).
T2 sequence: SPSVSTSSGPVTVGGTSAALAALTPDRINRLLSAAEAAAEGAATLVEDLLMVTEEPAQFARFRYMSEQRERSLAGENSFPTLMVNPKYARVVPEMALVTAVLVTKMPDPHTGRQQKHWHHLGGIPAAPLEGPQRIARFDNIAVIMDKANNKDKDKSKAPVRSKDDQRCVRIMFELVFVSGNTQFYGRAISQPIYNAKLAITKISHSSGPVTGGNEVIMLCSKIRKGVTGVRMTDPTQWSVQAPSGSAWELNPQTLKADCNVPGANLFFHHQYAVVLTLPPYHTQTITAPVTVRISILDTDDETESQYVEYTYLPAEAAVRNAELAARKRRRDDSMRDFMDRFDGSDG

The target in experiment [3] is T3, GST-Aq-NF-kB (Amphimedon queenslandica, UniProt A9Y5G7 2-389).
T3 sequence: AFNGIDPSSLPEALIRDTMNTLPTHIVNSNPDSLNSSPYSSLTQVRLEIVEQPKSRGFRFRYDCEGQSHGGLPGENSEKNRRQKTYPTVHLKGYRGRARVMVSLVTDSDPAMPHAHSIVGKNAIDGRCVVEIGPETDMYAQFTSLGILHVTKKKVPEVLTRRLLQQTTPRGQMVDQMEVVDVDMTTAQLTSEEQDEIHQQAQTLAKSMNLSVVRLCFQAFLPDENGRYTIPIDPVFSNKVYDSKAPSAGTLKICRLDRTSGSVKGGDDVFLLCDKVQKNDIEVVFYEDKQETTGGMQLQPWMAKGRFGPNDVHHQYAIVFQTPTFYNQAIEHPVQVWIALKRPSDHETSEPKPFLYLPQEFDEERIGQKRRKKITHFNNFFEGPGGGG

In experiment [4] the target is T4, GST-Nv-NF-kB (Ser allele) (Nematostella vectensis, UniProt A7UNT2 2-411).
T4 sequence: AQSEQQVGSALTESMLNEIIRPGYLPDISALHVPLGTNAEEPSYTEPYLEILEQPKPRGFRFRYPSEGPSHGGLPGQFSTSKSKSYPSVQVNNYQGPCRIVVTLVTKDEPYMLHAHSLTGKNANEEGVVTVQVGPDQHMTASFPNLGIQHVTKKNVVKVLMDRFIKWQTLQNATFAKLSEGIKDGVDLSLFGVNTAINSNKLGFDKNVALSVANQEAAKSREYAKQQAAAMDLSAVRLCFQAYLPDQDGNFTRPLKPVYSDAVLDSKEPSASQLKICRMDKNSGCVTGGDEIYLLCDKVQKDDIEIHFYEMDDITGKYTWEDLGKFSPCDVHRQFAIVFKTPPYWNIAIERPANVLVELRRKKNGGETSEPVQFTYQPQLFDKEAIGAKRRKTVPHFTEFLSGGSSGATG

Experiment [5] addresses T5, GST-Dm-Relish (Drosophila melanogaster, UniProt Q94527 99-473).
T5 sequence: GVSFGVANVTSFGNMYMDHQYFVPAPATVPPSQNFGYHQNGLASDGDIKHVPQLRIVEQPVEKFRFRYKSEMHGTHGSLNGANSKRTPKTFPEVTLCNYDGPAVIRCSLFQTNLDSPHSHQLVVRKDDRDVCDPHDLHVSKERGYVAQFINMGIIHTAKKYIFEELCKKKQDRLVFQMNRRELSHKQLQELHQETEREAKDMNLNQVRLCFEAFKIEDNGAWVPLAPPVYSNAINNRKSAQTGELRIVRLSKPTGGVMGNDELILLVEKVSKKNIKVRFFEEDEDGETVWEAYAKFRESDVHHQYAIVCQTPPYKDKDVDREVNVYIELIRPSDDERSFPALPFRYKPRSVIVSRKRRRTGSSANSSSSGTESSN

As to “CCGATTAACATCATAAGGGGTGTTGATGTTAATCGGGTCTTGATTCGCTTGACGCTGCTG”, the binding signal is 2.3 z-score in experiment [1], 1.09 z-score in experiment [2] and 1.91 z-score in experiment [3].

Regarding “CCGATTAACATCAGGGGGGGAAATGATGTTAATCGGGTCTTGATTCGCTTGACGCTGCTG”, the binding signal in experiment [1] is 6.79 z-score; in experiment [4] it was 7.98 z-score; in experiment [2], 10.2 z-score; in experiment [5], 5.34 z-score; in experiment [3], 5.89 z-score.

“CCGATTAACATCAAGGGGGGAAATGATGTTAATCGGGTCTTGATTCGCTTGACGCTGCTG”: the binding signal was 6.16 z-score in experiment [1]; 8.51 z-score in experiment [4]; 7.79 z-score in experiment [2]; 4.47 z-score in experiment [5]; 5.8 z-score in experiment [3].

With “CCGATTAACATCAGGGGGGGGAATGATGTTAATCGGGTCTTGATTCGCTTGACGCTGCTG”, the binding signal in experiment [1] is 7.86 z-score; in experiment [2] it was 8.84 z-score; in experiment [5], 5.27 z-score; in experiment [3] it was 5.65 z-score.

As for “CCGATTAACATCAGGTAACCCCATGATGTTAATCGGGTCTTGATTCGCTTGACGCTGCTG”, the binding signal amounted to 3.05 z-score in experiment [1], 2.06 z-score in experiment [2], 6.29 z-score in experiment [5] and 2.29 z-score in experiment [3].

For “CCGATTAACATCACTCCCCCCCATGATGTTAATCGGGTCTTGATTCGCTTGACGCTGCTG”, the binding signal in experiment [1] turned out to be 5.11 z-score; in experiment [4], 3.12 z-score; in experiment [2], 6.71 z-score; in experiment [5], 3.23 z-score; in experiment [3], 4.01 z-score.

With “CCGATTAACATCAACCCCCCCCGTGATGTTAATCGGGTCTTGATTCGCTTGACGCTGCTG”, the binding signal is 5.8 z-score in experiment [1]; 2.64 z-score in experiment [4]; 6.25 z-score in experiment [2]; 6.51 z-score in experiment [5]; 4.08 z-score in experiment [3].

As to “CCGATTAACATCATCCGCGGGAGTGATGTTAATCGGGTCTTGATTCGCTTGACGCTGCTG”, the binding signal in experiment [1] was 1.05 z-score; in experiment [2] it was 1.38 z-score; in experiment [3] it was 1.92 z-score.

As for “CCGATTAACATCACGGGGTGGCCTGATGTTAATCGGGTCTTGATTCGCTTGACGCTGCTG”, the binding signal in experiment [1] amounted to 1.24 z-score; in experiment [2], 1.78 z-score; in experiment [5] it was 1.37 z-score; in experiment [3] it was 1.55 z-score.

Take “CCGATTAACATCATGGGGGGGAATGATGTTAATCGGGTCTTGATTCGCTTGACGCTGCTG”: the binding signal in experiment [1] is 6.87 z-score; in experiment [2] it was 8.77 z-score; in experiment [5] it was 4.72 z-score; in experiment [3], 5.36 z-score.

Regarding “CCGATTAACATCACGGGCACCCCTGATGTTAATCGGGTCTTGATTCGCTTGACGCTGCTG”, the binding signal came out at 1.72 z-score in experiment [1], 1.34 z-score in experiment [2], 2.01 z-score in experiment [5] and 2.04 z-score in experiment [3].

In the case of “CCGATTAACATCAGGGGTACACATGATGTTAATCGGGTCTTGATTCGCTTGACGCTGCTG”, the binding signal was 1.77 z-score in experiment [1], 4.09 z-score in experiment [2], 1.13 z-score in experiment [5] and 1.07 z-score in experiment [3].

For the sequence “CCGATTAACATCAAGGGGGGGATTGATGTTAATCGGGTCTTGATTCGCTTGACGCTGCTG”, the binding signal in experiment [1] amounted to 7.19 z-score; in experiment [2], 4.35 z-score; in experiment [5], 5.64 z-score; in experiment [3], 5.59 z-score.

For “CCGATTAACATCAAGGGGGGAGGTGATGTTAATCGGGTCTTGATTCGCTTGACGCTGCTG”, the binding signal was 4.12 z-score in experiment [1]; 4.04 z-score in experiment [4]; 5.65 z-score in experiment [2]; 3.23 z-score in experiment [5]; 4.07 z-score in experiment [3].

As for “CCGATTAACATCACTTCCCCCCCTGATGTTAATCGGGTCTTGATTCGCTTGACGCTGCTG”, the binding signal in experiment [1] came out at 5.69 z-score; in experiment [4] it was 5.01 z-score; in experiment [2], 8 z-score; in experiment [5] it was 4.33 z-score; in experiment [3], 4.94 z-score.

In the case of “CCGATTAACATCAGGGCTTCCCATGATGTTAATCGGGTCTTGATTCGCTTGACGCTGCTG”, the binding signal was 1.44 z-score in experiment [1], 1.01 z-score in experiment [2], 8.36 z-score in experiment [5] and 3.5 z-score in experiment [3].

Take “CCGATTAACATCACGGACACCCCTGATGTTAATCGGGTCTTGATTCGCTTGACGCTGCTG”: the binding signal in experiment [1] came out at 1.65 z-score; in experiment [2] it was 1.34 z-score; in experiment [5], 1.95 z-score; in experiment [3], 2.16 z-score.

Take “CCGATTAACATCATAGTGAGGGGTGATGTTAATCGGGTCTTGATTCGCTTGACGCTGCTG”: the binding signal is 2.05 z-score in experiment [1], 1.74 z-score in experiment [2] and 1.09 z-score in experiment [3].

For the sequence “CCGATTAACATCAATTCCCCCCCTGATGTTAATCGGGTCTTGATTCGCTTGACGCTGCTG”, the binding signal in experiment [1] was 8.18 z-score; in experiment [4], 7.32 z-score; in experiment [2], 8.87 z-score; in experiment [5], 6.09 z-score; in experiment [3] it was 6.45 z-score.

With “CCGATTAACATCAAGGTGTTCCCTGATGTTAATCGGGTCTTGATTCGCTTGACGCTGCTG”, the binding signal in experiment [1] amounted to 1.65 z-score; in experiment [2], 2.38 z-score; in experiment [5], 4.31 z-score; in experiment [3], 2.49 z-score.

As to “CCGATTAACATCAGGATATCCCATGATGTTAATCGGGTCTTGATTCGCTTGACGCTGCTG”, the binding signal in experiment [1] came out at 2.32 z-score; in experiment [2] it was 1.41 z-score; in experiment [5], 3 z-score; in experiment [3], 2.24 z-score.

Take “CCGATTAACATCAAGGGGGGGAATGATGTTAATCGGGTCTTGATTCGCTTGACGCTGCTG”: the binding signal in experiment [1] was found to be 6.62 z-score; in experiment [2] it was 8.37 z-score; in experiment [5], 4.96 z-score; in experiment [3], 5.81 z-score.

For “CCGATTAACATCACCCTTGGGAATGATGTTAATCGGGTCTTGATTCGCTTGACGCTGCTG”, the binding signal is 1.03 z-score in experiment [1], 2.46 z-score in experiment [2] and 2.01 z-score in experiment [3].

“CCGATTAACATCAGGGGGGGGGATGATGTTAATCGGGTCTTGATTCGCTTGACGCTGCTG”: the binding signal in experiment [1] is 6.37 z-score; in experiment [2], 7.03 z-score; in experiment [5], 5.78 z-score; in experiment [3], 5.02 z-score.

As to “CCGATTAACATCAAGGGGGGGAGTGATGTTAATCGGGTCTTGATTCGCTTGACGCTGCTG”, the binding signal in experiment [1] was determined as 4.51 z-score; in experiment [2], 7.82 z-score; in experiment [5], 3.56 z-score; in experiment [3], 4.43 z-score.

In the case of “CCGATTAACATCACGGTACGGGGTGATGTTAATCGGGTCTTGATTCGCTTGACGCTGCTG”, the binding signal in experiment [1] was 2.02 z-score; in experiment [2] it was 2.2 z-score; in experiment [5] it was 1.48 z-score; in experiment [3] it was 1.51 z-score.

As for “CCGATTAACATCAGGGGGGGATATGATGTTAATCGGGTCTTGATTCGCTTGACGCTGCTG”, the binding signal in experiment [1] was found to be 6.21 z-score; in experiment [4], 5.63 z-score; in experiment [2], 5.9 z-score; in experiment [5] it was 4.91 z-score; in experiment [3], 5.29 z-score.

For the sequence “CCGATTAACATCACACCCCAACATGATGTTAATCGGGTCTTGATTCGCTTGACGCTGCTG”, the binding signal in experiment [1] was determined as 1.38 z-score; in experiment [2], 2.16 z-score; in experiment [3] it was 1.02 z-score.
